PubChem BioAssay (NCI)
Compounds without any hit were thinned out: in the full panel of roughly 79,000, 15% have a hit. Values without a mark were called inactive. Calls of active or inactive are those of the source. Cut-off read from the data, not from the text of the source: active = growth inhibition above about 70%; inactive = the rest.

What was measured:
[1] = NCI Yeast Anticancer Drug Screen. Data for the rad50 strain (AID 155);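 note: 0% = growth of vehicle-only cultures of the same strain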; conditions: S. cerevisiae rad50 strain growth inhibition, hits give high values
In short: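 A DNA repair-deficient yeast mutant serves as the test organism; compound-induced growth inhibition is calculated against vehicle-treated cells.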

[2] = NCI Yeast Anticancer Drug Screen. Data for the mec2-1 strain (AID 157); conditions: S. cerevisiae mec2-1 strain, hits give high values
In short: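 Growth inhibition is read against vehicle-treated controls after compound exposure of the mec2-1 yeast strain, which is defective in DNA damage repair or cell cycle control.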

[3] = NCI Yeast Anticancer Drug Screen. Data for the sgs1 mgt1 strain (AID 161);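 note: 0% = growth of cultures given vehicle only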; conditions: S. cerevisiae sgs1 mgt1 strain, hits give high values
In short: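 Yeast cells carrying a defined DNA-repair defect were exposed to test compounds. Growth inhibition was measured relative to vehicle-treated controls.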

[4] = NCI Yeast Anticancer Drug Screen. Data for the cln2 rad14 strain (AID 165);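 note: 0% = growth equal to vehicle treated cultures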; conditions: S. cerevisiae cln2 rad14 strain, hits give high values
In short: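 Growth inhibition, relative to vehicle-treated controls, is the read-out. The test organism is a yeast strain with defined genetic alterations, cln2 rad14.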

[5] = NCI Yeast Anticancer Drug Screen. Data for the bub3 strain (AID 167); conditions: S. cerevisiae bub3 mutant strain, hits give high values
In short: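 Inhibition values come from growth of compound-treated mutant yeast normalised to vehicle-treated controls.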

[6] = NCI Yeast Anticancer Drug Screen. Data for the mlh1 rad18 strain (AID 175); conditions: S. cerevisiae mlh1 rad18 strain growth inhibition, hits give high values
In short: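 Cells of a genetically altered yeast strain, deficient in DNA damage repair, were treated with compound. Their growth was then compared with that of vehicle-treated cultures to give inhibition.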

[7] = at 5.0 µM (retest, dose inferred, filed as 0.5)
[8] = at 50.0 µM (retest, dose inferred, filed as 5.0)

Row | Compound | growth inhibition [1, 7] | growth inhibition [1, 8] | growth inhibition ([1]; at 50.0 µM) | growth inhibition [2, 7] | growth inhibition [2, 8] | growth inhibition ([2]; at 50.0 µM) | growth inhibition [3, 7] | growth inhibition [3, 8] | growth inhibition ([3]; at 50.0 µM) | growth inhibition [4, 7] | growth inhibition [4, 8] | growth inhibition ([4]; at 50.0 µM) | growth inhibition [5, 7] | growth inhibition [5, 8] | growth inhibition ([5]; at 50.0 µM) | growth inhibition [6, 7] | growth inhibition [6, 8] | growth inhibition ([6]; at 50.0 µM)
1 | O=[N+]([O-])O.[In] | 9% | 49% | 11.6% | 17% | 53% | 44.2% | 6% | 43% | 50.3% | 3% | 22% | -24.1% | 11% | 58% | -1.85% | 13% | 55% | 65.3%
2 | Clc1ccc(Cl)c(Cl)c1 | -10% | 99% (active) | 98.4% (active) | -3% | 97% (active) | 99% (active) | -6% | 98% (active) | 98.8% (active) | 8% | 92% (active) | 96.5% (active) | -8% | 98% (active) | 62% | 2% | 99% (active) | 98.2% (active)
3 | CC[PH+](CC)CC.[Cl][Au] | 98% (active) | 98% (active) | 89.8% (active) | 99% (active) | 99% (active) | 91.4% (active) | 97% (active) | 98% (active) | 91.3% (active) | 92% (active) | 99% (active) | 90.8% (active) | 99% (active) | 99% (active) | 89.8% (active) | 94% (active) | 99% (active) | 90.8% (active)
4 | CCOC(=O)c1ccc(NP(=O)(Oc2ccccc2)Oc2ccccc2)cc1 | -4% | 49% | 64.8% | 18% | 75% (active) | 52.9% | -18% | 66% | 64.7% | -10% | 56% | 69.2% | -6% | 89% (active) | 59.5% | 24% | 88% (active) | 77.8% (active)
5 | CCC[CH2][Sn]([CH2]CCC)([N]=C=S)[N]=C=S | 85% (active) | 97% (active) | 97.9% (active) | 92% (active) | 98% (active) | 98% (active) | 92% (active) | 98% (active) | 98% (active) | 87% (active) | 97% (active) | 97.3% (active) | 94% (active) | 97% (active) | 98.4% (active) | 93% (active) | 98% (active) | 98.1% (active)
6 | COc1cc(/C=C(\C)[N+](=O)[O-])cc(Br)c1O | 0% | 61% | 86.7% (active) | 1% | 82% (active) | 90.8% (active) | 8% | 91% (active) | 91% (active) | 3% | 43% | 53.5% | -3% | 54% | 93% (active) | 2% | 81% (active) | 98.7% (active)
7 | Cc1ccc2c(-c3ccccc3)c3ccccc3[s+]c2c1 | 2% | 99% (active) | 99.5% (active) | 2% | 100% (active) | 99.3% (active) | 6% | 99% (active) | 99.5% (active) | 1% | 99% (active) | 99% (active) | -13% | 99% (active) | 99.2% (active) | 1% | 99% (active) | 99.2% (active)
8 | CC(C)=CCC/C(C)=C/CC/C(C)=C/Cc1c(O)c2ccccc2oc1=O | 16% | 94% (active) | 89% (active) | 5% | 97% (active) | 91.5% (active) | 7% | 95% (active) | 89.7% (active) | 29% | 96% (active) | 89.2% (active) | -11% | 95% (active) | 88.3% (active) | -21% | 98% (active) | 89.2% (active)
9 | COc1cc(/C=C/c2ccc(OC)c(O)c2)cc(OC)c1 | 0% | 96% (active) | 98.3% (active) | -4% | 98% (active) | 99.2% (active) | 5% | 98% (active) | 98.9% (active) | -14% | 97% (active) | 98.2% (active) | -4% | 98% (active) | 98.2% (active) | -3% | 97% (active) | 98.9% (active)
